Pf Dd2 growth = Plasmodium falciparum Dd2 growth inhibition | P. falciparum Dd2 growth, SYBR Green, 72 h | Potency, µM (doses to about 28.9 µM), for inactives: top-dose activity, negative = inhibition, most hits filed as inhibitors | 120,000 tested, 4.3% active; active = well fitted inhibition curve with a large enough effect;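 also: plate controls were DMSO vehicle for no effect and reference drug for full effect; nearly all actives have a fitted effect of over 65% in size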
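Infected erythrocytes (Dd2, 0.3% parasitemia, 2.5% hematocrit final) are added to compound in RPMI-1640/Albumax II medium, grown 72 h at 37C in low oxygen, then lysed with saponin/Triton-X containing SYBR Green and read by fluorescence.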
An asterisk follows results filed as active; i = inactive; [ ] = remark or other dose. This is one part of a sample in which hits are shown more often than they occur. Potency is read from the fitted curve at half-maximal effect.

SMILES	Pf Dd2 growth
CCn1ncc(N2CCC(NC(=O)Cc3ccc(OC)cc3)CC2)cc1=O	i
CC1=C[C@@H](CNC(=O)c2cnccn2)[C@H](C(C)C)C[C@H]1Cc1nc2ccc(C)cc2[nH]1	-6%[44.1 µM]
CCCNC(=O)O[C@@H]1CC[C@]2(C)[C@H](CC[C@@H](O)[C@H]2CC(=O)N2CCCC2)[C@]1(C)CO	0%[44.1 µM]
CCS[C@H]1CCN2C(=O)c3cc(-c4ccccc4F)ccc3NC(=O)[C@H]12	-14%[44.1 µM]
CN1CCC(N[C@H]2CC(C)(C)[C@@H]3C[C@@](C)(O)CC[C@]23CCC(=O)NCCN2CCOCC2)CC1	-9%
Cc1ccc2c(n1)N(C)[C@H](CO)CCN(Cc1ccccc1Cl)C2	-25%[44.1 µM]
Cc1ccc(C(=O)N2CC[C@@H]3COCCN(C)[C@@H]3C2)s1	-10%
O=C(c1ccno1)N1CCOC[C@H](Oc2ccc(C(F)(F)F)cn2)C1	-20%[44.1 µM]
COc1ccc(NC(=O)c2ccco2)cc1NC(=O)COc1ccc(C)cc1C	2.8µM*
Cc1ccc(C(=O)Nc2ccc3c(N4CCOCC4)ncnc3c2)cc1	-11%
COc1ccc(CC(=O)Nc2c(C(=O)N3CCN(c4ccccc4F)CC3)oc3ccccc23)cc1OC	11µM*
COCCN1C(=O)CC[C@]2(C(=O)NCc3cccc(Cl)c3)CCCC[C@@H]12	-3%
CCC(NC(=O)c1ccc(C)c(NC(=O)C2CC2)c1)c1ncnn1CC (stereo not given)	9%
CNC(=O)N1CCC(C2CCN(C(=O)c3ccc4ncccc4c3)C2)CC1 (stereo not given)	-19%
CC(C)C(Nc1nc(-c2ccncc2)nc2c1cnn2C)c1nccn1C (stereo not given)	-10%
Cc1ccnc(NC(=O)C2c3ccccc3C(=O)N(CC(C)C)C23CCCC3)c1 (stereo not given)	5µM*
N#Cc1cccc(C(=O)Nc2ccc([C@H]3OCC(=O)N(Cc4cccnc4)[C@@H]3CO)cc2)c1	i
CCCNC(=O)C1CCN(c2cc(C)nc3c(-c4ccc(OC)c(OC)c4)c(C)nn23)CC1	i
COCCNC(=O)[C@@H]1C[C@H](Oc2ccccc2)CN1C(=O)c1ccc2ccccc2n1	-10%
C=CCn1cc2c3c(cccc31)[C@H](CC(C)C)N[C@H](C(=O)NCCN(C)C)C2	-3%[44.1 µM]
COc1ccc(CN2C[C@H]3CN(Cc4ccc5c(c4)OCCO5)CCN3C2=O)cc1	11µM*
O=C(NCCOc1ccccc1)c1cnc2n1CCN(Cc1ccncc1Cl)CC2	-7%[44.1 µM]
COc1ccc(C(CC(=O)N2CCCC2)c2cn(Cc3ccccc3)c3ccccc23)cc1OC (stereo not given)	i
COc1ccc(C(=O)N2CC[C@H](c3nnc(-c4ccccc4)o3)C2)cc1	-17%[44.1 µM]
Cc1cc(C(=O)N2Cc3nnc(C)n3C(C)C2)c(-c2ccccc2)o1 (stereo not given)	-2%
SMILES	Pf Dd2 growth
CNC(=O)N1CCCC(c2nc(C(C)C)no2)CCNC(=O)CC1 (stereo not given)	27%
Cc1cnc(C(=O)NC2C[C@H]3CC[C@@H](C2)N3C(=O)c2ccc(OC(C)C)cc2)cn1 (stereo not given in full)	i
CCn1ccc(C(=O)N2CCC(N3C(=O)C(OCC4CC4)C34CCCCC4)CC2)n1 (stereo not given)	-25%
CC(C)N1C(=O)C2(CCCC2)C1C(=O)N1CCN(C2CCCCC2)CC1 (stereo not given)	10µM*
C=CCn1cc2c3c(cccc31)[C@H](CC(C)C)N[C@H](C(=O)N1CCOCC1)C2	i
CC(C)c1cnc(C2CCCN(C(=O)OC(C)(C)C)C2)[nH]1 (stereo not given)	11µM*
Cc1cccc(NC(=O)N2CCCC(Cc3noc(-c4cnccn4)n3)C2)c1 (stereo not given)	i
CN(CC1CCOCC1)S(=O)(=O)Cc1cccc(Cl)c1	i
O=C(C1CC(=O)N(c2n[nH]c3cccc(F)c23)C1)N1CCC(Cc2ccccc2)CC1 (stereo not given)	-21%
O=C1N(c2ccccc2)c2ccccc2C12CCN(Cc1ccccc1)C2 (stereo not given)	11µM*
Cc1cnc(CN(C)C(=O)CC(c2ccccc2)c2ccc(Cl)cc2)[nH]1 (stereo not given)	8.9µM*
CCCNC(=O)C1CCC(Cn2c(=O)c3sccc3n(CC(=O)NCc3ccccc3)c2=O)CC1 (stereo not given)	-16%
Cc1cccc(CC(=O)N2CCC3(CC2)CC(N(C(=O)NC(C)C)C2CC2)CCO3)c1 (stereo not given)	i
O=C(c1cnco1)N(CC1CCN(Cc2ccccc2F)CC1)CC1CCCO1 (stereo not given)	-14%

High-throughput results: PubChem, National Center for Advancing Translational Sciences (NCATS)
